Compound activity: PubChem BioAssay, Broad Institute
Only some compounds are listed: those with a hit (about 2.1% of all), similar ones and a draw of the others.
ROS inducer = inducers of reactive oxygen species in cancer cells. AID 624156. ROS induction (% of piperlongumine), % at 10 µM. 2% of 46,000 active. U2OS ROS induction, H2DCF-DA fluorescence; in the data active = ROS induction above about 79%, passing the limit was not always enough;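 note: 0% = DMSO vehicle median and 100% = reference compound median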
YB-1 expr inh = YB-1 expression inhibition. U2OS, qRT-PCR YB-1 vs CDIP delta delta Cp, 16 h; active compounds read high; zero = DMSO, each unit about twofold. 0.37% of 30,000 active. delta delta Cp (YB-1 minus CDIP) (no concentration beside the values). AID 434959;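 active = delta delta Cp rounded down to an integer at or above 3, about 3 SD of DMSO wells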;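 note: higher means less YB-1 transcript or more CDIP transcript relative to DMSO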
* hit, by the source's call.

What do the screens show for `C[C@H](CO)N1C[C@H](C)[C@H](CN(C)Cc2ccc(F)cc2)Oc2ncc(-c3cccc(C(F)(F)F)c3)cc2C1=O`?
ROS inducer: 77*; YB-1 expr inh: -0.37

Results for COc1cccc(C(=O)Nc2ccc(NC(=O)C3CCCCC3C(=O)O)cc2)c1 (centres undefined) ?
ROS inducer: 24

What do the screens show for `NC(=O)C1C=C2C=CC=CC2OC1=Nc1ccccc1` (centres undefined)?
ROS inducer: 7

Results for CCC(C)S(=O)(=O)c1oc(-c2ccc(C)cc2)nc1S(=O)(=O)c1ccccc1 (centres undefined) ?
ROS inducer: 219*

Results for C[C@@H]1CN([C@@H](C)CO)C(=O)c2cc(NC(=O)CCCCCC(=O)Nc3ccccc3N)ccc2O[C@@H]1CN(C)S(=O)(=O)c1cccs1 ?
ROS inducer: -5; YB-1 expr inh: 0.12

Results for O=C1O[C@@H](c2ccccc2)[C@@H](c2ccccc2)N2[C@@H](c3ccccc3OCCO)[C@]3(C(=O)Nc4ccc(C#CCCO)cc43)[C@@H](C(=O)N3CCN(c4ncccn4)CC3)[C@H]12 ?
ROS inducer: 94*; YB-1 expr inh: -0.47

How did Cc1ccc(S(=O)(=O)Nc2ccc3c(c2)CC(=O)N([C@@H](C)CO)C[C@@H](C)[C@@H](CN(C)S(=O)(=O)c2ccc(Cl)cc2)O3)cc1 do in these assays?
ROS inducer: 15; YB-1 expr inh: -0.062

How did COc1ccc(S(=O)(=O)N2CCOCC2)cc1C(=O)Nc1ccc(S(=O)(=O)C(F)F)cc1 do in these assays?
ROS inducer: 11

How did COC(=O)C(CC#Cc1ccc2c(c1)[C@]1(C(=O)N2)[C@H](C(=O)N2CCc3cc(OC)c(OC)cc3C2)[C@H]2C(=O)O[C@H](c3ccccc3)[C@H](c3ccccc3)N2[C@@H]1c1ccc(O)cc1)C(=O)OC do in these assays?
ROS inducer: 11; YB-1 expr inh: -0.038

How did COCCOC(=O)N1C(=O)[C@@]2(c3cc(C#CC4=CCCCC4)ccc31)[C@H](c1ccccc1OCCO)N1[C@H](c3ccccc3)[C@H](c3ccccc3)OC(=O)[C@H]1[C@@H]2C(=O)NC[C@H](O)c1ccccc1 do in these assays?
ROS inducer: 144*; YB-1 expr inh: -0.21

How did CN1N=C2c3ccccc3CCC2C1c1ccc(C#N)cc1 (centres undefined) do in these assays?
ROS inducer: -3

What do the screens show for `CC(C)(C)c1cc(C(=O)OCCN2CCCCC2)cc(C(C)(C)C)c1`?
ROS inducer: 13

How did C=CCNC(=O)[C@H]1[C@@H]2C(=O)O[C@@H](c3ccccc3)[C@@H](c3ccccc3)N2[C@@H](c2ccc(OCCO)cc2)[C@]12C(=O)N(C(=O)OCCOC)c1ccc(C#CC3(O)CCCCCC3)cc12 do in these assays?
ROS inducer: 105*; YB-1 expr inh: 0.14

How did C=CC[C@H](OC(=O)Nc1ccc(SC)cc1)c1ccc(OCCO)cc1 do in these assays?
ROS inducer: 15; YB-1 expr inh: -0.0086

Results for C[C@@H]1CCCCO[C@@H](CN(C)C(=O)Nc2ccc(C(F)(F)F)cc2)[C@@H](C)CN([C@H](C)CO)C(=O)c2cc(NC(=O)Cc3ccccc3)ccc2O1 ?
ROS inducer: 45; YB-1 expr inh: -0.1

What do the screens show for `COc1cccc2c1C(=O)c1c(O)c3c(c(O)c1C2=O)C[C@@](O)(C(C)=O)C[C@@H]3O[C@H]1C[C@H](N)[C@H](O)[C@H](C)O1`?
ROS inducer: 141*; YB-1 expr inh: 2.9

What do the screens show for `CN1CCC(N(C)Cc2ccc(-c3ccccc3[N+](=O)[O-])o2)CC1`?
ROS inducer: 2

What do the screens show for `Cc1cc(-c2ccccc2)nc(SCc2ccccc2)c1C#N`?
ROS inducer: 2

Results for C[C@H](CO)N1C[C@H](C)[C@H](CN(C)Cc2ccc(Cl)c(Cl)c2)Oc2ccc(NC(=O)C3CC3)cc2CC1=O ?
ROS inducer: 6; YB-1 expr inh: 0.39

What do the screens show for `C=CCNC(=O)[C@@H]1[C@H]2C(=O)O[C@H](c3ccccc3)[C@H](c3ccccc3)N2[C@H](c2ccc(OCCO)cc2)[C@@]12C(=O)Nc1ccc(C#CC3=CCCCC3)cc12`?
ROS inducer: 74; YB-1 expr inh: -0.2

What do the screens show for `C=CCNC(=O)[C@@H]1[C@H]2C(=O)O[C@H](c3ccccc3)[C@H](c3ccccc3)N2[C@H](c2ccccc2OCCO)[C@@]12C(=O)N(C(=O)OCCOC)c1ccc(C#CC3=CCCCC3)cc12`?
ROS inducer: 58; YB-1 expr inh: -0.58

Results for C[C@H]1CN([C@@H](C)CO)C(=O)CCCn2cc(nn2)CO[C@@H]1CN(C)C(=O)Nc1ccc2c(c1)OCCO2 ?
ROS inducer: 0; YB-1 expr inh: -0.24

How did CCOc1cc(/C=C2\Sc3ccccc3C2=O)cc(I)c1O do in these assays?
ROS inducer: 96*

Results for Cc1cc(NC(=O)C2CCCCC2C(=O)O)ccc1NC(=O)c1ccccc1 (centres undefined) ?
ROS inducer: 126*

How did C[C@@H]1CN([C@H](C)CO)C(=O)Cc2cc(NC(=O)NC3CCCCC3)ccc2O[C@H]1CN(C)C(=O)Nc1ccc(F)cc1 do in these assays?
ROS inducer: -1; YB-1 expr inh: 0.17

How did C[N+]1(C)C2CC[C@H]1CC(OC(=O)C(O)c1ccccc1)C2 (some centres undefined) do in these assays?
ROS inducer: -9; YB-1 expr inh: 0.48

What do the screens show for `C[C@@H]1CCCCO[C@@H](CN(C)C(=O)Nc2cccc3ccccc23)[C@@H](C)CN([C@H](C)CO)C(=O)c2cc(NS(=O)(=O)c3ccc(Cl)cc3)ccc2O1`?
ROS inducer: 107*; YB-1 expr inh: -0.3
